Measurements as given in article PMC5540273 (PLoS ONE, 2017).

Legend:
Details in all cases: concentration: 1 μM,replicates: in singlicate; n = 1
[1] = tested on: DYRK1B
[2] = tested on: DYRK2
[3] = tested on: EGFR
[4] = tested on: EIF2AK1
[5] = tested on: EPHA1
[6] = tested on: EPHA2
[7] = tested on: EPHA3
[8] = tested on: EPHA4
[9] = tested on: EPHA5
[10] = tested on: EPHA6
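Further: KINOMEscan kinase panel screen.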

Row | Compound | %Inh [1] | %Inh [2] | %Inh [3] | %Inh [4] | %Inh [5] | %Inh [6] | %Inh [7] | %Inh [8] | %Inh [9] | %Inh [10]
1 | CN(c1ccccc1CNc1nc(Nc2ccc3c(c2)CC(=O)N3)ncc1C(F)(F)F)S(C)(=O)=O | 30% | 1% | 0% | 0% | 12% | 4% | 0% | 2% | 6% | 34%
2 | COc1ccc(Nc2nccc(N3CCC(NC(=O)c4cccc(C#N)c4)C3)n2)cc1 (stereo not shown) [GSK1379730] | 39% | 0% | 29% | 0% | 27% | 0% | 0% | 0% | 12% | 0%
3 | Cn1ccc2ncnc(Oc3ccc(NC(=O)Nc4ccnc(C(F)(F)F)c4)c(Cl)c3)c21 | 53% | 0% | 3% | 0% | 0% | 0% | 10% | 29% | 0% | 80%
4 | CCOC(=O)N1CCC(n2cnc(-c3ccc(F)cc3)c2-c2ccnc(N)n2)CC1 [SB-219952] | 30% | 21% | 32% | 19% | 9% | 13% | 14% | 9% | 0% | 12%
5 | OCCn1cc(-c2cnc3nnn(Cc4ccc5ncccc5c4)c3n2)cn1 | 19% | 0% | 0% | 0% | 0% | 0% | 0% | 0% | 0% | 0%
6 | FC(F)(F)c1cc(Br)cc(Nc2nccc(-c3cnn4ncccc34)n2)c1 [GW810578] | 98.3% | 47% | 16% | 0% | 11% | 0% | 7% | 15% | 26% | 18%
7 | O=C(Nc1n[nH]c2cc(-c3ccco3)ccc12)C1CC1 [SB-737447] | 0% | 31% | 9% | 0% | 0% | 10% | 19% | 0% | 0% | 0%
8 | COc1cc2c(Nc3ccc(NC(=O)c4ccccc4)cc3)ncnc2cc1OCCCN1CCOCC1 [GSK301329] | 0% | 35% | 90% | 4% | 3% | 4% | 0% | 7% | 0% | 5%
9 | COC(=O)Nc1nc2cc(Oc3ccc(NC(=O)Nc4cc(C(F)(F)F)ccc4Cl)cc3)ccc2[nH]1.Cl [GW697465] | 0% | 0% | 42% | 0% | 91% | 96.2% | 43% | 92% | 37% | 93.7%
10 | CSc1nccc(-c2c(-c3ccc(F)cc3)ncn2CCCN2CCOCC2)n1.Cl [SB-217146] | 12% | 12% | 0% | 0% | 0% | 0% | 0% | 7% | 0% | 0%
11 | CNC(=O)c1ccccc1Nc1nc(Nc2cccc(CS(C)(=O)=O)c2)ncc1C.O=CO [GSK1520489] | 83% | 97% | 99% | 0% | 99.6% | 99.1% | 91.8% | 88% | 93% | 90%
12 | O=C(Nc1ccccc1)c1cccc(Oc2ccc3nccn3n2)c1 | 28% | 0% | 3% | 0% | 7% | 19% | 0% | 4% | 0% | 2%
13 | C[C@@H]1CNc2c(sc3ccc4nc(-c5ccc(O)cc5)ccc4c23)C(=O)N1 | 98.1% | 24% | 11% | 0% | 0% | 0% | 14% | 0% | 11% | 5%
14 | O=c1[nH]cc(-c2ccc(O)cc2)c2sc(-c3ccncc3)cc12 [GSK1033723] | 84% | 87% | 32% | 12% | 8% | 10% | 0% | 10% | 0% | 6%
15 | Cc1ccc(CC(=O)N2CCc3cc(-c4cn(C)c5ncnc(N)c45)ccc32)cc1 [GSK2634758] | 0% | 7% | 27% | 46% | 0% | 2% | 0% | 0% | 0% | 0%
16 | CN(c1cccc(CNc2nc(Nc3ccc4c(c3)CC(=O)N4)ncc2C(F)(F)F)c1)S(C)(=O)=O | 57% | 28% | 3% | 0% | 3% | 0% | 22% | 1% | 0% | 0%
